Assay outcomes (PubChem BioAssay)
HCV inh: blocks hepatitis C virus; Huh7.5.1 HCVcc-Cre infection, luciferase reporter, 44 h; Potency, µM (series often up to 41.8 µM), for inactives: at the highest dose activity change, negative = inhibition, most hits filed as inhibitors; 3.4% of 340,000 active; AID 651820; also: potency is read from the fitted curve at half-maximal effect; % is scaled to controls: 0 for no effect and ±100 for the full control effect
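After 44 h co-culture of compound, cells and HCVcc-Cre (~0.5 moi), substrate is added for 15 min at room temperature and luciferase measured over 15 sec. Cells were seeded at 1,000/well and pre-cultured 4 h.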
Shiga inhibitor: inhibitors of Shiga toxin in Vero cells. 9.2% of 290,000 active. AID 2315. Vero cells, Shiga toxin protein synthesis inhibition reporter. inhibition, % at 38.7 µM; in the data active = inhibition mostly above about 28%, no sharp cut-off; inactive = mostly below about 43%; also: 0% is about no effect
Pf growth 48h: inhibits P. falciparum growth in the first generation, 48 h; Potency, µM (titrated, usually from 28.7 µM), for the others: top-dose activity change, negative = inhibition, actives largely listed as inhibitors; 5.9% of 310,000 active; P. falciparum luciferase growth in erythrocytes, 48 h; also: potency is read from the fitted curve at half-maximal effect; % is scaled to controls: 0 for no effect and ±100 for the full control effect
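Cell-based growth assay: transgenic P. falciparum expressing firefly luciferase, cultured in red cells within RPMI 1640 containing 0.5% w/v Albumax, 24 mM bicarbonate and gentamycin. A drop in luciferase activity indicates inhibition.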
HCMV inh: human cytomegalovirus inhibition; HFF cells, HCMV-luciferase reporter, 72 h; hits give low values; activity change, negative = inhibition, % at 57.5 µM; 4.5% of 410,000 active; AID 1259415; in the data active = activity change below about -60%; inconclusive = no clear call, values can overlap the other calls; inactive = above about -39%; also: % is scaled to controls: 0 for no effect and ±100 for the full control effect
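Human foreskin fibroblasts infected with luciferase-reporter HCMV at MOI 1 PFU/cell, compounds at two doses. Luciferase measured 72 h post infection; normalized to buffer-only basal and Salinomycin (10uM) controls.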
Pf growth 96h: P. falciparum growth inhibition at 96 hour, primary screen for plastid delayed-death inhibitors. P. falciparum luciferase reporter growth, 96 h. Potency, µM (highest dose often 28.7 µM), without a hit: at the highest dose activity change, negative = inhibition, hits mostly inhibitors. 6.9% of 320,000 active; also: potency is read from the fitted curve at half-maximal effect; % is scaled to controls: 0 for no effect and ±100 for the full control effect
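Plates of compound plus infected erythrocytes (2% hematocrit, 0.05% parasitemia final) incubate 96 hours, 37 C, 5% CO2. Detection reagent added; reduced luminescence from the parasites' luciferase reporter flags inhibition.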
Cycloheximide cs: counter-screen for Shiga toxin inhibitors: cycloheximide protein synthesis inhibition; cell reporter, cycloheximide protein synthesis inhibition counterscreen; max response, %; 12% of 300,000 active; in the data active = max response mostly above about 13%, no sharp cut-off; inactive = mostly below about 14%; also: read at 38.3 µM for the half of the compounds with a filed dose; 0% is about no effect
Numbers without * were called inactive; i = inactive; ? = inconclusive; . = no result shown; [ ] = remark or other dose. Compounds with a hit are over-represented: about 21% of the library has one in this group of screens. Unless noted, calls follow the shape of the dose curve; as a rule, active = well fitted inhibition curve with a large enough effect; inconclusive = small, poorly fitted or top-dose-only effect, or another doubt; inactive = no such curve, though single readings can be large or run the other way.

SMILES	HCV inh	Shiga inhibitor	Pf growth 48h	HCMV inh	Pf growth 96h	Cycloheximide cs
C/C(=N\NC(=O)c1ccc(O)cc1)c1cccc(NC(=O)c2ccc(Cl)cc2)c1	-23%	.	.	51	.	.
CCc1cc(CN2CCOCC2)c(NC(=O)c2ccccc2)s1	-25%	79*	8%	2	-5%	27*
CC(CCc1ccc(O)cc1)NC(c1ccccc1)c1ccc(Cl)cc1 (centres undefined)	?	-25	9.3µM*	7	?	-4
Cc1ccc(-n2c3nc(=O)[nH]c(=O)c-3cc3c(C)nn(-c4ccccc4)c32)cc1C	.	.	.	-6	.	.
CCOc1ccccc1N1CCN(C(=O)c2cc(-c3cc(OC)ccc3OC)nc3ccccc23)CC1	?	-16	?	.	-20%	9
CCOc1ccc(NC(=O)N(Cc2cn(CC)c3ccccc23)C2CCCCCC2)cc1	.	72*	.	-87*	.	33*
COC(=O)C1=C(C(=O)OC)[C@@H]2N(C)c3ccc(OC)cc3[C@@]23C[C@@H](C(=O)OC)N(C(=O)C2CCC2)C3=N1	-9%[8.37 µM]	-7	?	.	51%	-5
O=c1nc(Nc2ccc(OCc3ccccc3)cc2)sc2ncccc12	-1%	29	0%	-88*	90%	-4
O=C(CC(=O)c1c(F)cccc1Cl)c1ccccc1O	23%	52*	12µM*	-18	?	55*
C/C(N)=C(/C#N)C(=O)CSc1nnc(Nc2cccc(C)c2)s1	?	67*	44%	-11	?	31*
COc1ccc2c(c1)C(NC(=O)C(F)(F)F)CC2=O (centres undefined)	8%	20	23%	-1	11%	8
C/C(=C\C(=S)Nc1ccccc1)Nc1cccc2ccccc12	?	68*	-8%	-21	14%	41*
CCOC(=O)c1ccc(NC(=O)CSc2nnc(CCc3ccc(C)o3)n2-c2ccccc2)cc1	10µM*	15	?	-1	?	5
CCC(=O)C1=C(c2ccc(F)cc2)N(C(=O)CC)n2c(nnc2-c2ccc(OC)cc2)S1	.	.	.	5	.	.
CCC(=O)Nc1ccc(NC(=O)c2cc3ccccc3o2)cc1	-28%	83*	55%	10	?	70*
C/C(=N\NC(=O)c1c(Cl)cnn1C)c1cccnc1	7%	56*	48%	-22	7%	39*
COc1ccc(/C=N/Nc2cc(N3CCOCC3)ncn2)c(OC)c1	6%	1	-2%	9	?	1
O=C(Cn1nnc2ccccc21)c1ccc(Br)cc1	18%	48*	43%	-39	48%	35*
CCOC(=O)c1cnc(SC2CCc3ccccc3C2=O)nc1N (centres undefined)	-15%	71*	22%	6	18%	33*
O=C(O)c1ccccc1C(=O)Nc1cc(-c2ccccc2)[nH]n1	-4%	-2	63%	42	50%	2
Cc1onc(-c2ccccc2)c1C(=O)N/N=C/c1ccccc1OC(C)C	-16%	-25	9%	28	-3%	6
Cc1nn(-c2ccc(N3CCCC3)nn2)c(C)c1CCC(=O)Nc1ccc(F)cc1F	.	.	.	-29	.	.
Cc1ccc(-c2noc(=O)n2CC(=O)c2ccc(Cl)cc2)cc1	?	12	?	0	0%	0
CCn1c(SCc2ccc(F)cc2Cl)nnc1-c1nonc1NC(C)=O	.	.	.	-2	.	.
CC(C)c1nc2c(s1)CCc1onc(-c3cccc([N+](=O)[O-])c3)c1-2	?	.	-26%	-31	24%	.
SMILES	HCV inh	Shiga inhibitor	Pf growth 48h	HCMV inh	Pf growth 96h	Cycloheximide cs
O=c1c2c(nc3nc(NCc4ccccc4Cl)[nH]n13)CCC2	.	-4	2%	?	1%	2
CN(C)CCN(C(=O)c1ccco1)c1nc2c(F)cc(F)cc2s1	.	.	.	13	.	.
CCn1c(C)nc2cc(-c3nc4n(n3)Cc3ccccc3-4)ccc21	-25%	-22	0.19µM*	.	0.21µM*	-10
COC(=O)c1cc2c(c3c4ccccc4n(S(=O)(=O)c4ccc(C)cc4)c13)C(=O)N(Cc1ccccc1)C2	.	.	.	-7	.	.
O[C@H]1[C@H]2[C@H](O)CCCN2C[C@H]1O	.	.	-5%	.	9.5µM*	.
Cc1c(C(N)=O)sc(N)c1C(=O)OC(C)C	0%	11	0%	28	10%	2
Cc1ccc(-c2c[n+](CC(=O)Nc3ccccc3C)c3n2CCC3)cc1	0%	-4	?	55	6.6µM*	-2
COC(=O)C1=C(c2cc3ccccc3o2)C[C@@H]2CC[C@H]1N2C(=O)N1CCCC1	?	.	.	-60*	.	.
CN(/N=C/c1ccncc1)c1cnn(-c2ccc(F)c(Cl)c2)c(=O)c1Cl	0%	46*	?	-35	-7%	27*
Cc1ccc(S(=O)(=O)NCC(C)NS(=O)(=O)c2ccc(C)cc2)cc1 (centres undefined)	-17%	-9	4%	-23	2%	-2
COc1ccc(C(=O)Nc2ccc(N3CCN(Cc4ccccc4)CC3)cc2)cc1	13%	-25	-7%	-34	0%	-1
Cc1cccc(-n2ncc3c(NCc4cccnc4)ncnc32)c1	-29%	77*	91%	132	108%	47*
O=C(O)c1cc(-c2ccc(Br)s2)nc2ccccc12	7%	34*	46%	16	?	17*
COc1ccc(-c2cc3c(=O)n(CC(=O)Nc4cccc(Cl)c4)ncn3n2)cc1	8%	20	38%	0	46%	2
COc1ccc(OC)c(NC(=O)c2cc(S(=O)(=O)N(C)C)ccc2N2CCCC2)c1	-20%	.	13µM*	-21	?	.
CCOc1ccc(NC(=O)Nc2cccs2)cc1	3%	61*	.	122	?	47*
COc1ccc(OC)c(NC(=O)CCN2CCN(C/C=C/c3ccccc3)CC2)c1	-28%	-6	-12%	-14	?	-3
O=C(/C=C/c1ccc2c(c1)OCO2)c1ccco1	4%	29*	34%	56	6.6µM*	17*
Nc1ccc(C(=O)OCC(=O)Nc2cc([N+](=O)[O-])ccc2F)cc1	-2%	-9	15%	0	16%	12*
COc1ccc(C(=O)NNC(=O)CSc2nnnn2-c2cc(OC)cc(OC)c2)cc1	11µM*	11	29%	8	?	-8
O=C([O-])[C@@H]1[O][Sb+]([O][Sb+]2[O][C@H]([C@H](O)CO)[C@H](O)[C@H](C(=O)[O-])[O]2)[O][C@H]([C@H](O)CO)[C@@H]1O	.	1	.	.	.	-6
CC(C)(Oc1ccc(Br)cc1)C(=O)Nc1cc(-c2nc3ccccc3[nH]2)ccc1Cl	.	.	.	-16	.	.
